This is an account of results in PubChem BioAssay.

The nature of experiment [1]: nonspecific flux increase, KCNQ1-free cells – parental CHO cells, counter-screen for KCNQ1 potentiator project (AID 493006;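 active = duplicate-averaged activation above buffer control mean plus 5 SD of those controls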;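 for activation: fluorescence ratio of max minus min over baseline after K+ and Tl+ depolarization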). The settings on record: parental CHO-K1 cells, FluxOR thallium flux, at 10 µM; hits give high values.
The target in experiment [2] is Potassium voltage-gated channel subfamily KQT member 1 (Homo sapiens) (UniProt P51787). Put plainly: enhancement of KCNQ1 channel thallium flux – FluxOR thallium flux, CHO cells, duplicates, confirmation (AID 493007).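 For outcome: cells depolarized by a potassium plus thallium sulfate stimulus after compound.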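 For potentiation: 0% = buffer-only wells and 100% = R-L3 activator control.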 Conditions: KCNQ1 cell line, FluxOR thallium flux fluorescence, at 10 µM; hits give high values, % of reference activator effect, buffer zero.
Experiment [3] addresses Potassium voltage-gated channel subfamily KQT member 2 (Rattus norvegicus) (UniProt O88943). The experiment can be described thus: KCNQ2 thallium flux enhancement – KCNQ2-CHO-K1 cells, selectivity assay for KCNQ1 potentiator project (AID 493009;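 active = mean duplicate potentiation above the buffer control mean plus 5 SD of buffer wells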;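 note: assay conditions were tuned for KCNQ1 rather than KCNQ2 modulators; signal is max minus min fluorescence divided by baseline after thallium stimulus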). Conditions: FluxOR thallium flux fluorescence, at 10 µM; hits give high values, scaled: buffer 0, activator control 100.
Experiment [4] addresses Potassium voltage-gated channel subfamily KQT member 1 (Homo sapiens) (UniProt P51787). The experiment can be described thus: KCNQ1 activators by electrophysiology – IonWorks patch clamp, KCNQ1-CHO cells, orthogonal assay for KCNQ1 potentiator project, confirmation (AID 493184;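 active = current rise at least 3 SD above the untreated control mean in each of two repeat wells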;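 for current potentiation: percent change of the same well's current before compound addition so 0% = no change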). The settings on record: automated patch clamp current, at 10 µM; hits give high values.
In experiment [5] the target is T1, Potassium voltage-gated channel subfamily E member 1 (Homo sapiens) + Potassium voltage-gated channel subfamily KQT member 1 (Homo sapiens) (UniProt P15382+P51787). The experiment can be described thus: KCNQ1-E1 channel activation – thallium flux, CHO-K1 KCNQ1/E1 cells, selectivity assay for KCNQ1 potentiator project, confirmation (AID 493186;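 active = mean duplicate activation above the buffer control mean plus 5 SD of those controls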;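 for activation: 0% = assay buffer control and 100% = R-L3 activator control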). The settings on record: FluxOR thallium flux, at 10 µM; hits give high values.

A short description of experiment [6]: nonspecific activity in CHO-K1 cells without KCNQ1 – parental CHO cells, Tl flux, counter-screen for KCNQ1 inhibitor project (AID 588366;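 active = mean of duplicate thallium-flux fluorescence ratios in parental host cells more than 5 SD below the buffer control mean, cut at about 0.38 in these data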;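 note: ratio is peak minus minimum fluorescence divided by baseline fluorescence; actives read low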). Conditions: parental CHO-K1, FluxOR thallium flux fluorescence ratio; at 10 µM; hits give low values; zero means no signal rise above baseline.
Experiment [7] concerns the target Potassium voltage-gated channel subfamily KQT member 2 (Rattus norvegicus) (UniProt O88943). The experiment can be described thus: block of rat KCNQ2 potassium channel – cell-based, selectivity assay for KCNQ1 inhibitor project (AID 651746;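 active = mean percent inhibition of the KCNQ2 thallium signal more than 5 SD above the buffer-only control wells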). The settings on record: KCNQ2 cells, FluxOR thallium flux fluorescence, at 10 µM; hits give high values.
Experiment [8] deals with T1, Potassium voltage-gated channel subfamily E member 1 (Homo sapiens) + Potassium voltage-gated channel subfamily KQT member 1 (Homo sapiens). Put plainly: block of human IKs channel complex – CHO-K1 cells, thallium flux, FluxOR, selectivity assay for KCNQ1 inhibitor project (AID 652147;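 active = mean percent inhibition of duplicate wells above the buffer-only control mean plus 3 SD of those controls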). Conditions: KCNQ1/KCNE1 cells, FluxOR thallium flux fluorescence, at 10 µM; hits give high values.

A number with no mark means an inactive call. This is one part of the list. Active and inactive are the calls of the source.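 Rule for the calls, unless noted: active = potentiation averaged over duplicate wells exceeding buffer-only control mean by more than 3 SD; inactive = the rest.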

Potassium voltage-gated channel subfamily KQT member 1 (Homo sapiens), sequence (P51787 whole entry, looked up): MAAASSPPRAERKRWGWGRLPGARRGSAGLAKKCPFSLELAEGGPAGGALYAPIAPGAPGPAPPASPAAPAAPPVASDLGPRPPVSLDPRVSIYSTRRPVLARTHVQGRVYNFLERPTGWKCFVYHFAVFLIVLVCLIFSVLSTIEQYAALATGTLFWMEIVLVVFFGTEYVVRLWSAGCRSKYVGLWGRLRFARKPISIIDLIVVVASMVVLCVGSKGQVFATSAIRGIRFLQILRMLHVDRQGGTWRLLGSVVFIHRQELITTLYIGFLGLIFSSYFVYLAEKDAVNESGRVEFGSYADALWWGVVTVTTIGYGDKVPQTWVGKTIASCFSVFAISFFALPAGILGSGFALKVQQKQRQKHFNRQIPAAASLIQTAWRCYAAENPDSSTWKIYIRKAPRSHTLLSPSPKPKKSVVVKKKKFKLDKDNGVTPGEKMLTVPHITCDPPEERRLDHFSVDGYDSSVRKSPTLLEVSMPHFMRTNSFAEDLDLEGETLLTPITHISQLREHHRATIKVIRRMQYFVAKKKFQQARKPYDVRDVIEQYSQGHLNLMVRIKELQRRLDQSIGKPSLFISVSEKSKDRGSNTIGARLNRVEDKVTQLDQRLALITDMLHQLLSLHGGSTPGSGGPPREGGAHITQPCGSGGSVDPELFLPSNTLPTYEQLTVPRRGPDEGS
Potassium voltage-gated channel subfamily KQT member 2 (Rattus norvegicus), sequence (O88943 whole entry, looked up): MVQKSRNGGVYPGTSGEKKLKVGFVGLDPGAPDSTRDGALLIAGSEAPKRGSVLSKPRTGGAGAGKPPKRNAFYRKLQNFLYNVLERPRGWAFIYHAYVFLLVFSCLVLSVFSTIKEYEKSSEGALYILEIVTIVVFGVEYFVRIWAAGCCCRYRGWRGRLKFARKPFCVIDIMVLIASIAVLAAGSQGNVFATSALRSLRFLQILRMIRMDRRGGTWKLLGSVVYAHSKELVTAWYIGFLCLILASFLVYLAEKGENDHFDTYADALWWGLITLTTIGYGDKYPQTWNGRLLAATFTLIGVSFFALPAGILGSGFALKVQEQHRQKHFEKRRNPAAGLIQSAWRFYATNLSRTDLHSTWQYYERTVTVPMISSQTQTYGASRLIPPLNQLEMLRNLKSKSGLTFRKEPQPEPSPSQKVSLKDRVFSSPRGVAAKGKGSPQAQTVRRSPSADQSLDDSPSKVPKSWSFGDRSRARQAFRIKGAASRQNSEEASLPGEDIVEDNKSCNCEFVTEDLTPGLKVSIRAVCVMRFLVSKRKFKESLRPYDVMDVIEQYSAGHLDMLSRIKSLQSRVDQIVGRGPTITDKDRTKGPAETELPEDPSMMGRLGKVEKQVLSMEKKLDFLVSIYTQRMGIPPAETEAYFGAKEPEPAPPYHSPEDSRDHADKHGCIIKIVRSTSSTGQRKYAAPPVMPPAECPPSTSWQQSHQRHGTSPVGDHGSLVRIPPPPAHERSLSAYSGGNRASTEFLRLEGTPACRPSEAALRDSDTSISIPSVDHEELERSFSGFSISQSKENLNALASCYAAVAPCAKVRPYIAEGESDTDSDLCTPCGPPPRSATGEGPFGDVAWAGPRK
T1 sequence (P51787 whole entry, looked up): as the sequence (P51787 whole entry, looked up) above

Regarding `Cc1occc1C(=O)NNC(=S)NC(=O)COc1ccc(Cl)cc1Cl`, the activation in experiment [1] is 256% (active). Further, the potentiation in experiment [2] is 259% (active); in experiment [3] it was 442% (active). Further, the outcome in experiment [4] was inactive.
Turning to `CC(C)(C)C(=O)NC(=S)NNC(=O)C(c1ccccc1)c1ccccc1`, the result in experiment [1], in experiment [3], in experiment [4] and in experiment [5] was inactive. Moreover, the potentiation in experiment [2] is 22% (active).
Regarding `O=C(Nc1nnc(-c2cccs2)o1)c1cccc(C(F)(F)F)c1`, the activation in experiment [1] is 208% (active). The potentiation in experiment [2] was 50% (active). Besides, the result in experiment [4] was inactive.
Consider `COc1ccc(C(=O)NC(=S)NNC(=O)c2cccc(C)c2)cc1`, for which the result in experiment [1] and in experiment [4] was inactive. Moreover, the potentiation in experiment [2] was 128% (active); in experiment [3], 227% (active). The activation in experiment [5] was 31.9% (active).
Take `Cc1onc(-c2ccccc2)c1C(=O)NNC(=S)NC(=O)c1ccc(Br)cc1`: the outcome in experiment [1], in experiment [2], in experiment [3], in experiment [4] and in experiment [5] was inactive.
Consider `Cc1onc(-c2ccccc2)c1C(=O)NNC(=S)NC(=O)c1ccc(Cl)cc1Cl`, for which the outcome in experiment [1], in experiment [3], in experiment [4] and in experiment [5] was inactive. In addition, the potentiation in experiment [2] was 29.5% (active).
As to `NC(=Nc1ccccc1)Nc1ccccc1`, the result in experiment [1], in experiment [2], in experiment [3], in experiment [4] and in experiment [5] was inactive.
On to `CC(Oc1ccc(Cl)cc1)C(=O)NNC(=S)NC(=O)c1ccco1` (stereo unspecified), for which the result in experiment [1] and in experiment [4] was inactive. Further, the potentiation in experiment [2] is 50% (active); in experiment [3], 170% (active). For the same compound, in experiment [5], the activation is 13.8% (active).
For `CC1CN(C(=O)c2ccc(NS(=O)(=O)c3ccc(C(C)(C)C)cc3)cc2)CC(C)O1` (stereo unspecified), the outcome in experiment [1], in experiment [2], in experiment [3], in experiment [4] and in experiment [5] was inactive.
In the case of `Cc1onc(-c2ccccc2)c1C(=O)NNC(=S)NC(=O)c1ccc(F)cc1`, the outcome in experiment [1], in experiment [2], in experiment [3] and in experiment [5] was inactive. The current potentiation in experiment [4] was 16.2% (active).
As to `Cc1cccc(C(=O)NNC(=S)NC(=O)c2ccccc2)c1`, the result in experiment [1] and in experiment [4] was inactive. Also, the values for the potentiation in experiment [2] and in experiment [3] were 74.5% (active) and 192% (active), respectively. The activation in experiment [5] was 46.6% (active).
`Cc1cccc(C(=O)NC(=S)NNC(=O)c2ccccc2Cl)c1`: the outcome in experiment [1], in experiment [4] and in experiment [5] was inactive. The potentiation in experiment [2] is 50.5% (active); in experiment [3] it was 158% (active).
Take `Cc1ccccc1C(=O)NNC(=S)NC(=O)c1ccc(Cl)cc1Cl`: the outcome in experiment [1] and in experiment [4] was inactive. In addition, the potentiation was 117% (active) in experiment [2] and 222% (active) in experiment [3]. Moreover, the activation in experiment [5] is 19.9% (active).
As for `COC(=O)C1=NN(C(=O)c2ccc(C)cc2)C(O)(c2ccc(Cl)cc2)C1` (stereo unspecified), in experiment [1], the activation was 602% (active). Also, the potentiation in experiment [2] is 280% (active). For the same compound, the outcome in experiment [4] was inactive.
On to `Cc1ccc(C(=O)NNC(=S)NC(=O)c2ccccc2)cc1`, for which the activation in experiment [1] was 188% (active). Besides, the potentiation in experiment [2] is 156% (active); in experiment [3], 300% (active). Moreover, the outcome in experiment [4] was inactive.
On to `Cc1ccc(OCC(=O)NNC(=S)NC(=O)C(C)(C)C)c(Br)c1`, for which the outcome in experiment [1], in experiment [4] and in experiment [5] was inactive. Moreover, the potentiation is 73% (active) in experiment [2] and 158% (active) in experiment [3].
Take `CCCCC(=O)NNC(=S)NC(=O)C(c1ccccc1)c1ccccc1`: the result in experiment [1], in experiment [2], in experiment [3], in experiment [4] and in experiment [5] was inactive.
Turning to `Cc1cccc(C(=O)NC(=S)NNC(=O)c2cccs2)c1`, the activation in experiment [1] is 142% (active). Further, the potentiation in experiment [2] is 75% (active); in experiment [3] it was 210% (active). In experiment [4], the current potentiation is 22.2% (active).
For `CCN1/C(=C\c2ccc3ccccc3[n+]2CC)Sc2cc(C)ccc21`, the fluorescence ratio (Tl flux) in experiment [6] was 0.043 (active). The result in experiment [7] and in experiment [8] was inactive.
